# Source: PubChem BioAssay AID1259417 (TB Discovery Research, Infectious Disease Research Institute, 2018)
# Screen size: about 1,100 compounds; about 760 (69%) were called active. No rule for the calls is given here. The set was probably picked from earlier hits. This is one part of the list.
# Assay: M. tuberculosis growth inhibition, HTS (AID 1259417);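 also: bacteria grown with compound for 5 days at 37 °C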
# Conditions: stronger effect = higher value, concentration not given here
# [1] = M. tuberculosis DsRed fluorescence growth inhibition
# [2] = M. tuberculosis growth inhibition
Structure (SMILES),inhibition [1],inhibition [2]
COc1ccc(C(=O)N2N=C(c3ccccc3)CC2(O)C(F)(F)F)cc1 (centres undefined),1.52% (inactive),-2.76%
Cn1c(NC(=S)Nc2ccccc2)nc2ccccc21,21.4% (active),48.5%
CCOc1cc(CNC23CC4CC(CC(C4)C2)C3)ccc1OCc1cccs1,99.7% (active),95.9%
C=CCOC(=O)COc1ccc2c(-c3cc4ccccc4oc3=O)cc(=O)oc2c1,37.7% (active),60.7%
O=C(CSc1nnc(Cc2ccccc2)o1)Nc1ccc2c(c1)OCO2,5.38% (inactive),-1.39%
O=C(Nc1nnc(-c2ccc(Cl)cc2)o1)c1ccccc1F,82% (active),89.7%
CCOC(=O)COc1ccc2c(=O)c(-c3ccccc3F)coc2c1C,77.2% (active),94.8%
CCOC(=O)C(C)Sc1ncnc2c1nnn2Cc1ccc(F)cc1 (centres undefined),2.2% (inactive),19%
Cc1cccc(OCC(O)CN2CCN(C(c3ccccc3)c3ccccc3)CC2)c1C (centres undefined),-6.14% (inactive),-29.9%
Cc1cccc(N2CCN(C3=NC(=O)C(=C4CCCCC4)S3)CC2)c1,84.8% (active),77.9%
CCOC(=O)COc1ccc2c(=O)cc(-c3ccccc3)oc2c1,89.6% (active),95.3%
O=C(c1cccc(Cl)c1)N1N=C(c2ccc(Cl)cc2)CC1(O)C(F)(F)F (centres undefined),7.75% (inactive),23.1%
CCc1nnc(NC(=O)c2cc3ccccc3oc2=O)s1,1% (active),47%
O=C(Nc1nnc(C2=COCCO2)o1)c1cccc(Cl)c1,12.5% (inactive),27.2%
O=C(Nc1nccs1)c1ccc(CSc2ccccc2)o1,28.2% (active),69.6%
Cc1ccc(-c2nnc3sc(CCc4ccccc4)nn23)cc1,100% (active),100%
Cc1ccc2sc(N(CCCn3ccnc3)C(=O)c3cccs3)nc2c1C,98.3% (active),99.1%
CCOC(=O)COc1ccc(-c2ccc(C)cc2)cc1,24.3% (active),81.2%
CCOC(=O)COc1cccc(C=C2Oc3cc(OC)ccc3C2=O)c1,31.7% (active),54%
CCSc1ccc(CC(=O)Nc2nnc(-c3ccc4c(c3)OCCO4)o2)cc1,2.15% (inactive),7.09%
CC(=O)c1ccc(NC(=O)Nc2cc(OCC(F)(F)F)cc(OCC(F)(F)C(F)F)c2)cc1,1.19% (inactive),22.7%

Structure (SMILES),inhibition [1],inhibition [2]
C1=CC2CC1CC2CN1CCC(N(CCc2ccccc2)Cc2ccccc2)CC1 (centres undefined),99.4% (active),96.9%
COC(=O)COc1ccc(NC(=O)c2ccc3c(c2)C(=O)N(C(C)(C)C)C3=O)cc1,69.9% (active),88.2%
CCOC(=O)C(C#N)=Cc1ccc(-c2ccc(F)cc2)o1,2.37% (active),87.5%
Cc1nnc(NC(=O)c2ccc3ccccc3c2)o1,98.3% (active),99.1%
CSc1nsc(SCC(=O)Nc2ccc(OC(C)=O)cc2)n1,8.33% (inactive),24.6%
COc1ccc(Cc2nn3c(-c4ccccc4)nnc3s2)cc1,100% (active),100%
COc1cccc(NC(=O)c2c(NC(=O)c3cccnc3)sc3c2CCC3)c1,92.4% (active),95.5%
COc1cc(Br)cc2cc(C(=O)Nc3cccc(C(F)(F)F)c3)c(=O)oc12,10.9% (inactive),29.4%
Cc1ccccc1C(=O)Nc1sc2c(c1C(=O)NCCO)CCC(C(C)(C)C)C2 (centres undefined),5.07% (inactive),-17.9%
Cc1cccc2sc(NC(=O)c3ccc(C(C)(C)C)cc3)nc12,12.6% (inactive),14.7%
O=C(OCC#CCSc1nnc(-c2ccc([N+](=O)[O-])cc2)o1)c1cccs1,65.7% (active),72.9%
CCOC(=O)c1c(NC(=O)c2c(F)c(F)c(F)c(F)c2F)sc(C(N)=O)c1C,98.6% (active),99.4%
S=C(NCc1ccc(Cl)cc1)N1CCN(CC=Cc2ccccc2)CC1,5.55% (inactive),-11%
Cc1ccc(C)c(-c2cc(C(=O)Nc3nccs3)c3ccccc3n2)c1,-0.261% (inactive),-26.2%
COc1ccc(NC(=O)CC23CC4CC(CC(C4)C2)C3)cc1Cl,97.4% (active),86.9%
O=C(Nc1nnc(-c2ccccc2Cl)o1)c1ccco1,-3.23% (inactive),-7.63%
O=C(Oc1cccc2cccnc12)c1cc2ccccc2oc1=O,99.2% (active),100%
COC(=O)CSc1nc(-c2ccccc2)c2c(c1C#N)CCCC2,-3.83% (inactive),-16.2%
O=C(Nc1nnc(-c2cc(Cl)ccc2Cl)o1)c1ccc(Cl)cc1Cl,11.8% (inactive),9.57%
CSc1ncnc2c1ncn2CC(=O)Nc1ccc(C)c(C)c1,32.5% (active),19.8%
O=S(=O)(Nc1cc(Sc2cccc3cccnc23)c(O)c2ccccc12)c1ccccc1,3.26% (active),44.3%

Structure (SMILES),inhibition [1],inhibition [2]
O=c1oc(-c2ccccc2Br)nc2sc3c(c12)CCCC3,99.7% (active),98.6%
CC(=O)c1ccc(NC(=O)NC(C)C23CC4CC(CC(C4)C2)C3)cc1 (centres undefined),98.3% (active),94.8%
CC(=N/N=C1\NC(=O)C(Cc2ccc(Cl)cc2)S1)c1ccc(F)cc1 (centres undefined),5% (inactive),-11.9%
CCOc1ccc2c(c1)OC(=Cc1cccc(OCC(=O)OC)c1)C2=O,10% (active),50.5%
C#CCOCCOCCOCCNc1nc(N2CCN(C(=O)[C@H](Cc3cc4ccccc4[nH]3)n3cc([C@@H](N)CC(C)C)nn3)CC2)nc(N2CCN(C(=O)[C@H](Cc3cc4ccccc4[nH]3)n3cc([C@@H](N)CC(C)C)nn3)CC2)n1,68% (active),50.3%
COc1ccc(CCNC(=S)N2CCN(CC=Cc3ccccc3)CC2)cc1OC,20.3% (inactive),12.5%
CC1CC(C)CN(C(=O)COC(=O)c2cc3ccccc3cc2O)C1 (centres undefined),36.3% (active),90.7%
Cc1cc(Nc2ccc(C)c(Cl)c2)n2ncc(-c3ccccc3)c2n1,-7.72% (inactive),1.18%
CCOC(=O)c1c(NC(=O)COc2ccc(C(C)C)cc2)sc2c1CCC2,44.6% (active),99.6%
COc1cccc(-n2nnnc2S(C)(=O)=O)c1,99.7% (active),100%
Cc1ccc(-n2cc(-c3ccccc3)c3c(NCc4cccnc4)ncnc32)cc1,19.7% (inactive),-7.61%
CCC(=O)N1CCN(c2ccc(Cl)cc2NC(=O)CC23CC4CC(CC(C4)C2)C3)CC1,6.85% (inactive),6.57%
O=C(c1ccco1)N(CCCn1ccnc1)c1nc2c(F)cc(F)cc2s1,97.5% (active),98.1%
O=C(Nc1nnc(-c2ccc(Cl)cc2)o1)c1ccc([N+](=O)[O-])o1,98.3% (active),98.8%
CCn1cc(C(=O)O)c(=O)c2cc(F)c(N3CCN(C)CC3)cc21,94.8% (active),94.2%
Cc1cc(OCC(=O)NC2C3CC4CC(C3)CC2C4)cc(C)c1Br (centres undefined),98.6% (active),72%
Cc1ccc(-c2csc(-c3ccncc3)n2)cc1C,86.8% (active),97.1%
Cc1ccc(-c2ccc(OCC(=O)OCc3ccccc3)cc2)cc1,53.2% (active),82.9%
CN1CCN(c2cc(-c3ccccc3)nc3c(C(F)(F)F)cccc23)CC1,93% (active),71%
Cc1ccc(C(=O)Nc2nnc(C3=COCCO3)o2)cc1,11.3% (inactive),-5.11%
